# High-throughput results (PubChem BioAssay)
# In the library only some 4.1% were active in any assay of this set; here they are far more common.
# hcDAF-12 act: activates DAF-12 receptor from parasite H. contortus. activation, % at 6.8 µM. HEK293 hcDAF-12 lit1-tk-luc reporter, luminescence; 0% DMSO, 100% Δ7-dafachronic acid. 370,000 tested, 1.4% active. AID 652067;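 active = activation above the mean of all tested compounds plus 3 SD, cut at about 5.5% in these data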;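 note: 100% = response to 3 µM Δ7-dafachronic acid high control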
# DAX1 inh-1: inhibits human nuclear receptor DAX1. P51843. HEK293 Gal4-DAX1 luciferase reporter, luminescence. inhibition, % at 6.75 µM. 340,000 tested, 0.99% active. AID 504766;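 active = inhibition above the mean over all tested compounds plus 3 SD, cut at about 4.2% in these data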;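 note: 0% = DAX1-transfected cells with DMSO and 100% = empty-vector control cells with DMSO; inhibition shows as a rise in luminescence from relieved DAX1 repression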
# Target sequence (P51843 207-470 limits assumed): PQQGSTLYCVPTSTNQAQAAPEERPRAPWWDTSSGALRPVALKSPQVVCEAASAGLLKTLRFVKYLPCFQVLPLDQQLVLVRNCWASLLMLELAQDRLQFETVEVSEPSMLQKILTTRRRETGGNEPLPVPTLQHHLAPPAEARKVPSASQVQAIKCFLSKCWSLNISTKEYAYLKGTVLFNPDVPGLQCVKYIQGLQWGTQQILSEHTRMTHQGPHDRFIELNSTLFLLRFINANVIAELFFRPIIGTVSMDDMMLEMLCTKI
# ssDAF-12 act: S. stercoralis DAF-12 activation, primary screen. HEK293 ssDAF-12/GRIP1 lit1-tk-luc reporter, luminescence; % of 3 µM dafachronic acid response. activation, % at 6.8 µM. 370,000 tested, 1% active. AID 652126;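 active = activation above the mean over all tested compounds plus 3 SD, cut at about 0.9% in these data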;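 note: 0% = DMSO-only wells and 100% = 3 µM delta7-dafachronic acid wells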
# DAX1 inh-2: DAX1 (NR0B1) inhibition, primary screen | HEK293T StAR-luciferase reporter, SF-1/DAX-1 repression relief | inhibition, % at 6.8 µM | 370,000 tested, 1.1% active;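 active = inhibition above the mean over all tested compounds plus 3 SD, cut at about 3.6% in these data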;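 note: 0% = DAX-1 cells with DMSO and 100% = cells lacking DAX-1 with DMSO; higher inhibition means more luminescence from relief of DAX-1 repression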
# hgDAF-12 ag: activates the H. glycines DAF-12 receptor ligand-binding domain | HEK293 GAL4-hgDAF12 UAS-luciferase reporter, agonist luminescence; normalized to butyrate control | activation, % at 6.8 µM | 370,000 tested, 1.8% active;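 active = activation above a cutoff set at the mean of all screened compounds plus 3 SD, cut at about 10% in these data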;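 note: 0% = DMSO wells and 100% = sodium butyrate wells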
# DAX1 inh confirm: confirmation of human DAX1 (NR0B1) inhibitors; HEK293T StAR-promoter luciferase reporter, SF-1/DAX-1 repression; shares compounds with DAX1 inh-2; inhibition, % at 6.8 µM; 2,400 tested, 87% active;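 active = inhibition above the average of every tested compound plus 3 SD, cut at about 3.8% in these data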;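 note: 0% = DAX-1 cells with DMSO and 100% = no DAX-1 control cells with DMSO; active compounds raise luminescence by relieving repression of the StAR reporter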
# SF1 mutant ctr: counter-screen for DAX1 inhibitors: nonselective inhibitors with SF-1 AF2 mutant; HEK293 StAR-luciferase, luminescence; 2,400 tested, 78% active; shares compounds with DAX1 inh-2; inhibition, % at 6.8 µM;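 active = inhibition above the mean of all tested compounds plus 3 SD, cut at about 3% in these data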;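 note: 0% = DAX-1 transfected cells with DMSO and 100% = cells without DAX-1 with DMSO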
# LXR ag: activates human LXR-beta, counter-screen for hcDAF-12 agonists; shares compounds with hcDAF-12 act; HEK293 Gal4-LXR tk-luc reporter, luminescence, 24 h; normalized: DMSO 0%, positive control 100%; activation, % at 6.8 µM; 3,400 tested, under 10 active; AID 743027;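 active = mean percent activation of the reporter above a cutoff set as the average over tested compounds plus their standard deviation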
# Target sequence (P55055 whole entry, looked up, the tested form may be a part): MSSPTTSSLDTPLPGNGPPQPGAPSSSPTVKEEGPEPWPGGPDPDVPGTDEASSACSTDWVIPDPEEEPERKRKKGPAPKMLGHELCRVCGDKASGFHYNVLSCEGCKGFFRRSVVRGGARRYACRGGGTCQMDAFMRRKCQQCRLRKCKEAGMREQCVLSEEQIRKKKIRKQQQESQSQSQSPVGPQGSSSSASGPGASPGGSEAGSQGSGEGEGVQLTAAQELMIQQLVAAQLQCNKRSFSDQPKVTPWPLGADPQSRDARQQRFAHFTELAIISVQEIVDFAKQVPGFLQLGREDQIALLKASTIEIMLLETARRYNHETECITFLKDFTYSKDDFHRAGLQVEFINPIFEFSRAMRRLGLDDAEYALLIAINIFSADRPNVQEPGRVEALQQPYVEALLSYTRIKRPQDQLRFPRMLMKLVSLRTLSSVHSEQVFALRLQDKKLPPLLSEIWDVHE
# hcDAF12 ag: confirmation of H. contortus DAF-12 agonists; HEK293 hcDAF-12 lit1-tk-luc reporter, luminescence; % of Δ7-dafachronic acid response; activation, % at 6.8 µM; 3,400 tested, 61% active; shares compounds with hcDAF-12 act; AID 743032;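 active = mean activation across triplicate tests above the threshold derived from the earlier primary screen, cut at about 5.5% in these data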;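 note: 0% = DMSO only wells and 100% = 3 µM Δ7-dafachronic acid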
# hgDAF12 conf: confirmation of H. glycines DAF-12 agonists; 3,300 tested, 80% active; AID 743050; HEK293 GAL4-hgDAF12 luciferase reporter, agonist mode; percent of butyrate response; shares compounds with hgDAF-12 ag; activation, % at 6.8 µM;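 active = mean activation over triplicate wells above the hit cutoff derived from the earlier primary screen, cut at about 11% in these data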;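 note: 0% = DMSO low control and 100% = 2 mM sodium butyrate high control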
# LXRb DAF12 ctr: counter-screen for DAF-12 agonists: agonists of human LXR-beta; shares compounds with hgDAF-12 ag; 3,300 tested, under 10 active; HEK293 Gal4-LXR luciferase reporter, 24 h; activation, % at 6.8 µM;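 active = mean activation of the triplicate above a set limit carried over from the primary screen, none filed active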
# Numbers without * were called inactive; . = not tested or not shown; ! = not active in a repeat.
SMILES,hcDAF-12 act,DAX1 inh-1,ssDAF-12 act,DAX1 inh-2,hgDAF-12 ag,DAX1 inh confirm,SF1 mutant ctr,hgDAF12 conf,LXRb DAF12 ctr,others
COc1ccc([N+](=O)[O-])cc1NC(=O)COC(=O)c1ccccn1,1,2,-1,0,1,.,.,.,.,
Cc1ccc(C(=O)Cn2nnc3ccccc32)cc1C,5.9*,2,0,4.8*,17*,9.3*,5.7*,17*,1,
Nc1c2c(nc3sc4c(c13)CCCCC4)CCCCC2,5.8*,1,1,5.0*,16*,8.7*,3.5*,16*,1,
COc1ccc(-c2cc(-c3ccccc3)nc(Cl)n2)cc1OC,-4,-3,-2,-1,0,.,.,.,.,
CCc1nc2ccc(C(=O)NCCCn3ccnc3)cn2c1N(C)C(=O)C1CCCCC1,-1,.,-1,1,-3,.,.,.,.,
Cc1ccc(-n2c(SCC(=O)C(C)(C)C)nnc2-c2cccc(C)c2)cc1,-3,.,-2,-2,0,.,.,.,.,
Cc1nc(-c2ccccc2)sc1-c1ccnn1C,8.8*,4,1,6.2*,16*,15*,7.9*,18*,1,LXR ag=1;hcDAF12 ag=5.8*
CNS(=O)(=O)c1cc(NC(=O)c2cccc3cccnc23)ccc1C,-3,-1,-1,-1,3,.,.,.,.,
Cc1c(C(=O)O)oc2c(F)cccc12,-3,.,-1,0,-4,.,.,.,.,
O=C(N/N=C/c1cc(Br)ccc1O)c1cccc(N2CCCC2=O)c1,-2,2,-1,-2,-9,.,.,.,.,
O=C(Cc1ccccc1)NCC1CCCO1 (configuration not stated),-1,0,-1,0,0,.,.,.,.,
CC1=CC(C)(C)[N+](C)(C)c2ccccc21,0,0,-1,0,0,.,.,.,.,
Cc1cnc(NC(=O)c2cc3ccccc3o2)s1,10*,6.4*,1.9*,7.3*,19*,17*,8.9*,15*,1,LXR ag=1;hcDAF12 ag=14*
O=C(CSc1cnc2ccccc2n1)c1ccc(F)cc1,9.2*,-2,1.1*,5.4*,19*,7.3*,4.4*,17*,1,LXR ag=1;hcDAF12 ag=4
O=C(N/N=C1/CC2C=CCC12)c1cccs1 (configuration not stated),4,2,1.1*,8.3*,15*,2,2,4,0,
COc1ccc(OC)c(/C=C2\Oc3cc(OCC(=O)N4CCC[C@H]4C(=O)O)ccc3C2=O)c1,.,4,.,.,.,.,.,.,.,
CCOC(=O)C1CCCN(C(=O)CC(c2ccccc2)c2ccccc2)C1 (configuration not stated),-2,-1,-2,0,1,.,.,.,.,
Cc1ccc(-c2nc3ccc(Br)cn3c2Cc2ccccc2)cc1,3,.,1,5.4*,14*,8.2*,3,16*,1,
COc1ccc(-c2nnc(SCC(C)C)o2)cc1,4,3,1,4.8*,23*,8.2*,3.4*,22*,1,
Cc1ccc(NC(=S)NC(=O)C2CCCCC2)c(Br)c1,6.3*,3,0,9.8*,18*,7.8*,7.2*,15*,1,
N#C/C(=N\Nc1ccc(F)cc1)C(=N)N1CCCCCC1,9.2*,4.4*,0,7.0*,14*,15*,4.0*,18*,1,LXR ag=1;hcDAF12 ag=7.3*
Cc1ccc2cc3c(N)c(C(=O)N4CCOCC4)sc3nc2c1,6.2*,5.1*,1.0*,5.6*,16*,12*,5.9*,1,0,
COCCNC(=O)C[C@H]1CC[C@H]2[C@@H](COc3ccc(NC(=O)Nc4cccc(F)c4)cc3C(=O)N2C)O1,-1,.,-1,1,-2,.,.,.,.,
CCCCCc1ccc(NC(=O)OCCN2C(=O)CCC23CCC(c2ccccc2)CC3)cc1 (configuration not stated),3,.,-1,3,3,.,.,.,.,
COc1ccc(C(=O)OC2CCN(c3ncc(C(F)(F)F)cc3Cl)CC2)cc1,1,1,-2,-1,1,.,.,.,.,
SMILES,hcDAF-12 act,DAX1 inh-1,ssDAF-12 act,DAX1 inh-2,hgDAF-12 ag,DAX1 inh confirm,SF1 mutant ctr,hgDAF12 conf,LXRb DAF12 ctr,others
N#Cc1ccc(NCCCN2CCC(C(O)(c3ccccc3)c3ccccc3)CC2)cc1,-3,.,-1,1,2,.,.,.,.,
CC(C)C(=O)Nc1ccc2nn(-c3ccccc3)nc2c1,8.8*,1,1.0*,12*,22*,13*,7.3*,19*,1,LXR ag=2;hcDAF12 ag=8.4*
Cc1cnc2nc(-c3ccccc3)ccc2c1,6.8*,.,1.0*,8.2*,17*,11*,6.8*,19*,1,LXR ag=2;hcDAF12 ag=6.6*
C1=C(c2cn(-c3nc4ccccc4s3)nn2)CCCC1,12*,.,1,11*,20*,12*,5.8*,20*,1,LXR ag=2;hcDAF12 ag=8.5*
O=C(Nc1ccc2c(c1)OCO2)c1cc(-c2ccccc2Cl)on1,2,1,-1,1,7,.,.,.,.,
Cc1ccc(N/C=C/C(=O)c2cccs2)cc1C,21*,.,2.6*,6.7*,30*,18*,6.0*,18*,1,LXR ag=2;hcDAF12 ag=25*
COc1ccc(S(=O)(=O)Nc2ccncc2)c(C)c1C,-1,0,-1,1,-2,.,.,.,.,
COC(=O)CCCn1nc(NC(=O)c2ccco2)cc1C,0,0,-1,0,0,.,.,.,.,
C/C(=N\Nc1cccc2cccnc12)c1ccc[nH]1,10*,2,1.3*,7.5*,20*,14*,5.2*,18*,1,LXR ag=1;hcDAF12 ag=9.9*
Cc1c(C(=O)NC2CCOC2)oc2c(F)cccc12 (configuration not stated),5,3,0,5.7*,14*,6.4*,3.3*,13*,0,
O=C(Nc1nc(-c2nc3ccccc3s2)cs1)C1CC1,5,1,0,8.8*,23*,13*,6.4*,15*,1,
O=C(O)CCC(CNS(=O)(=O)c1ccccc1)C(F)(F)F (configuration not stated),-1,0,-1,-1,-3,.,.,.,.,
Oc1ccc(/C=N/NC(=S)NC2CC3CCC2C3)cc1 (configuration not stated),1,2,-1,2,8,.,.,.,.,
